This note sets out measurements from PubChem BioAssay (NCI).

About 79,000 compounds went through this panel and 15% of them were active in at least one assay; those are over-represented in the sample as a whole. Unmarked numbers belong to inactive results. Cut-off read from the data, not from the text of the source: active = growth inhibition above about 70%; inactive = the rest.

One assay in a line: NCI Yeast Anticancer Drug Screen. Data for the rad50 strain (AID 155).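 Note: 0% = growth of vehicle-only cultures of the same strain.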 The note with it: S. cerevisiae rad50 strain growth inhibition; at 50.0 µM; active compounds read high. In short, it runs like this:
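Inhibition values express reduced yeast growth in compound-treated cultures relative to vehicle-treated controls.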
Consider `Cn1c(=O)c(N=Nc2c(=O)n(C)c(=O)n3c2[nH]c2ccccc23)c2[nH]c3ccccc3n2c1=O`, for which the growth inhibition was -2.1%.

Take `CCCCC(CC)CN(CC(CC)CCCC)C(=O)C(C)OC(=O)C(CC)CCCC` (stereo not given): the growth inhibition is 3.7%.

Regarding `CC1CN(CCO)C(C)(C)C1` (stereo not given), the growth inhibition is 4.6%.

On to `CC1NCCC(CC(=O)O)C1CC(=O)O` (stereo not given), for which the growth inhibition is -7.55%.

For the molecule `CCOC(=O)C(Cc1ccccc1)NC(=O)c1[nH]cnc1/N=N/N(C)C` (stereo not given), the growth inhibition is 44%.

On to `CCN(CC)CCOC(C)=O`, for which the growth inhibition was 8.25%.

For `Cc1ccc(S(=O)(=O)OCC2=C(COS(=O)(=O)c3ccc(C)cc3)C3c4ccccc4C2c2ccccc23)cc1`, the growth inhibition is 31.3%.

`CC1=C(C(=O)NCc2ccccc2)C(c2ccc([N+](=O)[O-])cc2)C(C(=O)NCc2ccccc2)=C(C)N1`: the growth inhibition is -10.6%.

For `O=C(OCCOc1ccc(Cl)cc1Cl)c1ccccc1O`, the growth inhibition was -2.4%.

Turning to `Clc1ccccc1C=Nc1ccccc1`, the growth inhibition is 31.2%.

With `COc1ccc(/C(C)=N/NC(=O)CC(=O)N(C(=O)c2ccccc2)c2ccc(C)cc2)cc1`, the growth inhibition was -8.45%.

As for `Cc1nc(N)[nH]c(=O)c1CCCNc1ccc(CCCCCCC2(CCl)OCCO2)cc1`, the growth inhibition was 12.4%.

Turning to `COC(=O)CC1C(OC)OC23CCC1C2(C)CCC1C3CCC2CC(OC(C)=O)CCC21C` (stereo not given), the growth inhibition was 28.1%.

On to `O=C(CC(C(=O)c1cccs1)c1cccs1)c1ccsc1` (stereo not given), for which the growth inhibition is -4.2%.

In the case of `N#CCCCNc1ccccc1`, the growth inhibition was -19.1%.

For `CCCC(C)C(=O)OC1CCCCC1C` (stereo not given), the growth inhibition is -0.95%.

Turning to `O=C(Nc1ccccc1[N+](=O)[O-])Oc1ccc(-c2ccccc2)cc1`, the growth inhibition is 9.05%.

With `CCCCCCCCCCCC(=O)CCCCCCCCCCC`, the growth inhibition is 4%.

Take `C=CC(=O)OCC(C)(C)COC(=O)C=C`: the growth inhibition is 3.3%.

Consider `Nc1nnnn1C1CCCCC1`, for which the growth inhibition was 9.3%.

`Cc1c(C)c(C(=O)O)c(C)c(C)c1C(=O)O`: the growth inhibition was 25.9%.

As for `NC(N)=NC(N)=NCc1ccccc1`, the growth inhibition is 5.45%.

`Nc1nnc(-c2ccccc2)s1`: the growth inhibition was -11.8%.

As for `CCN(CC)CCOC(=O)Cc1ccccc1`, the growth inhibition is -8.9%.

As for `C[n+]1ccc(/C=C/c2ccc(O)c3ncccc23)c2cccc(O)c21`, the growth inhibition is 38.5%.

For `Cn1c([N+](=O)[O-])cnc1COc1ccc(NC(=O)CN2CCOCC2)cc1`, the growth inhibition was 27%.

For `CCC(=O)CC(=O)C(=O)OC`, the growth inhibition is 6.25%.

Regarding `Nc1ccccc1SC1CC(=O)N(c2ccc(Br)cc2)C1=O` (stereo not given), the growth inhibition is 13.2%.

Regarding `CCN(CC)c1nc2ccccc2o1`, the growth inhibition is -16.9%.

In the case of `CC(C(=O)O)N(CCC#N)CCC#N` (stereo not given), the growth inhibition is 17.8%.

As to `COC(=O)CCNC(=O)c1ccccc1`, the growth inhibition was 3.5%.

For the molecule `COc1cc(C=O)c(-c2cc(OC)c(OC)cc2C=O)cc1OC`, the growth inhibition is 5.9%.

For the molecule `CN(C)c1c(F)c(F)c(N=Nc2ccccc2)c(F)c1F`, the growth inhibition is 0.75%.

As to `Nc1nc2c(c(-c3nc(N)nc4c3CCC4)n1)CCC2`, the growth inhibition is 9.7%.

`CC1=C(C(=O)CC(=O)C(=O)Nc2cccc(Cl)c2C)Sc2ccccc2N1`: the growth inhibition is -18.8%.

`CC(=O)Nc1ccc(F)cc1`: the growth inhibition was -38.3%.

`O=C(O)C1CCC1C(=O)O` (stereo not given): the growth inhibition is -18.1%.

For `CC(C)CC(O)C(CC(=O)Nc1ccccc1)S(=O)(=O)c1ccccc1` (stereo not given), the growth inhibition was -21.9%.

On to `Oc1cc(N2CCCC2)ccc1/C=N/N1C(=S)N(c2ccccc2)C(=Nc2ccccc2)C1=Nc1ccccc1`, for which the growth inhibition is -23.1%.

For the molecule `CN1CCCN(C)CCCN(C)CCCN(C)CCC1`, the growth inhibition was -19.8%.

The nature of another assay: NCI Yeast Anticancer Drug Screen. Data for the mec2-1 strain (AID 157). The note with it: S. cerevisiae mec2-1 strain, at 50.0 µM, active compounds read high. The essentials: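 Strain: mec2-1 (DNA repair/cell cycle alteration). Compound exposure, then growth measured; inhibition expressed relative to vehicle.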
With `Cn1c(=O)c(N=Nc2c(=O)n(C)c(=O)n3c2[nH]c2ccccc23)c2[nH]c3ccccc3n2c1=O`, the growth inhibition is 17.1%.

Consider `CCCCC(CC)CN(CC(CC)CCCC)C(=O)C(C)OC(=O)C(CC)CCCC` (stereo not given), for which the growth inhibition is 6.1%.

For `CC1CN(CCO)C(C)(C)C1` (stereo not given), the growth inhibition was 17.8%.

As for `CC1NCCC(CC(=O)O)C1CC(=O)O` (stereo not given), the growth inhibition is -26%.

Regarding `CCOC(=O)C(Cc1ccccc1)NC(=O)c1[nH]cnc1/N=N/N(C)C` (stereo not given), the growth inhibition was -44%.

For the molecule `CCN(CC)CCOC(C)=O`, the growth inhibition is -15.7%.

In the case of `Cc1ccc(S(=O)(=O)OCC2=C(COS(=O)(=O)c3ccc(C)cc3)C3c4ccccc4C2c2ccccc23)cc1`, the growth inhibition is 5.35%.

For `CC1=C(C(=O)NCc2ccccc2)C(c2ccc([N+](=O)[O-])cc2)C(C(=O)NCc2ccccc2)=C(C)N1`, the growth inhibition is -15.2%.

For `O=C(OCCOc1ccc(Cl)cc1Cl)c1ccccc1O`, the growth inhibition is -17.4%.

Take `Clc1ccccc1C=Nc1ccccc1`: the growth inhibition is 11.9%.

For the molecule `COc1ccc(/C(C)=N/NC(=O)CC(=O)N(C(=O)c2ccccc2)c2ccc(C)cc2)cc1`, the growth inhibition was -36%.

`Cc1nc(N)[nH]c(=O)c1CCCNc1ccc(CCCCCCC2(CCl)OCCO2)cc1`: the growth inhibition is -0.15%.

With `COC(=O)CC1C(OC)OC23CCC1C2(C)CCC1C3CCC2CC(OC(C)=O)CCC21C` (stereo not given), the growth inhibition is 3%.

Regarding `O=C(CC(C(=O)c1cccs1)c1cccs1)c1ccsc1` (stereo not given), the growth inhibition was -24.1%.

`N#CCCCNc1ccccc1`: the growth inhibition is -15%.

For the molecule `CCCC(C)C(=O)OC1CCCCC1C` (stereo not given), the growth inhibition is 4.25%.

Turning to `O=C(Nc1ccccc1[N+](=O)[O-])Oc1ccc(-c2ccccc2)cc1`, the growth inhibition is 5.75%.

As to `CCCCCCCCCCCC(=O)CCCCCCCCCCC`, the growth inhibition is 2.2%.

Consider `C=CC(=O)OCC(C)(C)COC(=O)C=C`, for which the growth inhibition is -34.5%.

As to `Nc1nnnn1C1CCCCC1`, the growth inhibition is 3.8%.

In the case of `Cc1c(C)c(C(=O)O)c(C)c(C)c1C(=O)O`, the growth inhibition was -8.1%.

`NC(N)=NC(N)=NCc1ccccc1`: the growth inhibition is -2.45%.

For the molecule `Nc1nnc(-c2ccccc2)s1`, the growth inhibition is 5.95%.

For `CCN(CC)CCOC(=O)Cc1ccccc1`, the growth inhibition was -12.7%.

Take `C[n+]1ccc(/C=C/c2ccc(O)c3ncccc23)c2cccc(O)c21`: the growth inhibition was 41.8%.

Regarding `Cn1c([N+](=O)[O-])cnc1COc1ccc(NC(=O)CN2CCOCC2)cc1`, the growth inhibition is 1.05%.

Consider `CCC(=O)CC(=O)C(=O)OC`, for which the growth inhibition is 14.6%.

With `Nc1ccccc1SC1CC(=O)N(c2ccc(Br)cc2)C1=O` (stereo not given), the growth inhibition is 3.4%.

Take `CCN(CC)c1nc2ccccc2o1`: the growth inhibition is 16%.

In the case of `CC(C(=O)O)N(CCC#N)CCC#N` (stereo not given), the growth inhibition is -6.05%.

`COC(=O)CCNC(=O)c1ccccc1`: the growth inhibition is -1.6%.

As for `COc1cc(C=O)c(-c2cc(OC)c(OC)cc2C=O)cc1OC`, the growth inhibition was -6.65%.

On to `CN(C)c1c(F)c(F)c(N=Nc2ccccc2)c(F)c1F`, for which the growth inhibition was -2.6%.

As for `Nc1nc2c(c(-c3nc(N)nc4c3CCC4)n1)CCC2`, the growth inhibition was 15.4%.

With `CC1=C(C(=O)CC(=O)C(=O)Nc2cccc(Cl)c2C)Sc2ccccc2N1`, the growth inhibition was -8.1%.

Turning to `CC(=O)Nc1ccc(F)cc1`, the growth inhibition was -25.7%.

Regarding `O=C(O)C1CCC1C(=O)O` (stereo not given), the growth inhibition was -24.1%.

For the molecule `CC(C)CC(O)C(CC(=O)Nc1ccccc1)S(=O)(=O)c1ccccc1` (stereo not given), the growth inhibition was -16.4%.

Take `Oc1cc(N2CCCC2)ccc1/C=N/N1C(=S)N(c2ccccc2)C(=Nc2ccccc2)C1=Nc1ccccc1`: the growth inhibition was -31.8%.

As for `CN1CCCN(C)CCCN(C)CCCN(C)CCC1`, the growth inhibition is -2.45%.
